From PubChem BioAssay (NCI)
This is part of a sample that, as a whole, favours compounds with a hit. Of some 79,000 tested, about 15% had one in any assay. Rule as the data show it: active = growth inhibition above about 70%; inactive = the rest.

Legend:
[1] = NCI Yeast Anticancer Drug Screen. Data for the rad50 strain (AID 155);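 also: 0% = growth of vehicle-only cultures of the same strain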; details: S. cerevisiae rad50 strain growth inhibition; at 50.0 µM; stronger effect = higher value
In short: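 Relative growth inhibition (compound vs vehicle) was measured in yeast with a defined repair-gene alteration.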

[2] = NCI Yeast Anticancer Drug Screen. Data for the mec2-1 strain (AID 157); details: S. cerevisiae mec2-1 strain, at 50.0 µM, stronger effect = higher value
In short: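 Growth inhibition is read against vehicle-treated controls after compound exposure of the mec2-1 yeast strain, which is defective in DNA damage repair or cell cycle control.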

[3] = NCI Yeast Anticancer Drug Screen. Data for the sgs1 mgt1 strain (AID 161);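 also: 0% = growth of cultures given vehicle only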; details: S. cerevisiae sgs1 mgt1 strain, at 50.0 µM, stronger effect = higher value
In short: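 Growth of a repair-deficient yeast mutant was monitored after compound treatment and expressed as inhibition relative to vehicle-treated cultures.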

[4] = NCI Yeast Anticancer Drug Screen. Data for the cln2 rad14 strain (AID 165);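 also: 0% = growth equal to vehicle treated cultures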; details: S. cerevisiae cln2 rad14 strain, at 50.0 µM, stronger effect = higher value
In short: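 Growth inhibition, relative to vehicle-treated controls, is the read-out. The test organism is a yeast strain with defined genetic alterations, cln2 rad14.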

[5] = NCI Yeast Anticancer Drug Screen. Data for the bub3 strain (AID 167); details: S. cerevisiae bub3 mutant strain, at 50.0 µM, stronger effect = higher value
In short: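 Screening used yeast with an engineered genetic alteration affecting cell cycle control. Compound-exposed cultures were compared with vehicle cultures, and reduced growth was taken as inhibition.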

[6] = NCI Yeast Anticancer Drug Screen. Data for the mlh1 rad18 strain (AID 175); details: S. cerevisiae mlh1 rad18 strain growth inhibition; at 50.0 µM; stronger effect = higher value
In short: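 Cells of a genetically altered yeast strain, deficient in DNA damage repair, were treated with compound. Their growth was then compared with that of vehicle-treated cultures to give inhibition.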

Measured: growth inhibition

COc1ccc(-n2nnnc2C2(Nc3ccccc3)CCN(Cc3ccccc3)CC2)cc1
inactive: [1] -22.4% | [2] -8.4% | [3] -1.4% | [4] 2.65% | [5] -2.15% | [6] 10.4%

COc1ccc(NC(=O)NNS(=O)(=O)c2ccc(C)cc2)cc1
inactive: [1] 10.1% | [2] 6.15% | [3] 6.6% | [4] 4.9% | [5] 13.9% | [6] -36.9%

CCCCOc1ccc(CCOC(C)=O)cc1
inactive: [1] 6.5% | [2] -14.4% | [3] 1.7% | [4] -25.3% | [5] -15% | [6] -20.8%

CCC(/C=N\NC(=O)CCCC(=O)N/N=C/C(CC)CC)CC
inactive: [1] -0.5% | [2] -8.5% | [3] -18.6% | [4] 5.65% | [5] 5.8% | [6] -0.35%

CCCCCC(C)C(C#N)C(=O)OCC (stereo unspecified)
inactive: [1] 1.2% | [2] -18.4% | [3] -14.4% | [4] -3.75% | [5] -18.9% | [6] -20.9%

N#Cc1cnsc1
inactive: [1] -4.15% | [2] 2.65% | [3] 4.75% | [4] 3.55% | [5] 12.4% | [6] -26.8%

CC(=O)NCC1(c2ccccc2)CCN(Cc2ccccc2)CC1
inactive: [1] -6.8% | [2] -17.3% | [3] -11.7% | [4] 5.7% | [5] -17% | [6] -14.2%

CSc1nc2c(ncn2C2OCC(O)C(O)C2O)c(=O)n1C (stereo unspecified)
inactive: [1] 12% | [2] 7.7% | [3] -24.2% | [4] 29.6% | [5] -4.35% | [6] 15.6%

COC(=O)COc1ccccc1[N+](=O)[O-]
inactive: [1] -0.15% | [2] 2.55% | [3] 0.6% | [4] 3.7% | [5] 5.25% | [6] 4.45%

CCOC(=O)NCc1cccc2ccccc12
inactive: [1] 3.2% | [2] -2.7% | [3] -10.3% | [4] -89.4% | [5] 10.7% | [6] 2.5%

CCOP(=O)(OCC)C1C(C)N1C(=O)Nc1ccccc1 (stereo unspecified)
inactive: [1] 1.4% | [2] -4.15% | [3] -8.1% | [4] 5% | [5] -11.7% | [6] -17.4%

CCN(CC)CCN(C)c1ccccc1
inactive: [1] 9.85% | [2] 4.35% | [3] -2.05% | [4] -1.05% | [5] -0.1% | [6] 0.3%

CCOC(=O)C(=CN(C)c1ccc(C)cc1)C(=O)OCC
inactive: [1] 20.4% | [2] 2.65% | [3] 8.2% | [4] 9.7% | [5] 25.6% | [6] 8.9%

N#C/C(=C\C=C\c1ccccc1)C(N)=O
inactive: [1] -57.8% | [2] -27.6% | [3] -27.4% | [4] -7.45% | [5] -51.5% | [6] -49.8%

COc1ccc(/C=C/C(=O)CC(=O)/C=C/c2ccc(OC)cc2)cc1
inactive: [1] 23.1% | [2] 35% | [3] 7.65% | [4] 0.6% | [5] -2.75% | [6] 10.8%

CC(C)(O)/C=C\P(C)(=O)c1ccccc1 (stereo unspecified)
inactive: [1] -30.9% | [2] -21.9% | [3] -4.7% | [4] 9.85% | [5] -32.5% | [6] -31.4%

COc1ccc(NC(=S)Nc2ccccc2)cc1
inactive: [1] 4.8% | [2] -36.8% | [3] -22.6% | [4] -46.9% | [5] -21.8% | [6] -8.4%

Cc1[nH]c2c(C)ccc(C)c2c1CC(=O)O
inactive: [1] 29.7% | [2] -15.1% | [3] -40.8% | [4] 17.1% | [5] -24.1% | [6] 10.2%

CC(=O)/C=C/N(C)c1ccc(O)cc1
inactive: [1] 40.6% | [2] 2.3% | [3] -6.45% | [4] 9.3% | [5] 5.55% | [6] -26.2%

CN1CCCC(CO)C1 (stereo unspecified)
inactive: [1] -10.8% | [2] -10.2% | [3] -7.65% | [4] 6.95% | [5] 7.75% | [6] -5.3%

CN(C)c1nc(NN)c2c(-c3ccccc3)c(-c3ccccc3)oc2n1
inactive: [1] 10.2% | [2] 3.9% | [3] 2.3% | [4] 9.35% | [5] 20.2% | [6] -11.2%

COC(=O)c1s/c(=N\C(=S)N(C)C)n(-c2ccccc2)c1C(=O)OC
inactive: [1] 5.3% | [2] 20.2% | [3] -0.1% | [4] 15.2% | [5] -8.85% | [6] 11.2%

Nc1cc(Cl)nc(Cl)n1
inactive: [1] 1.5% | [2] -25.6% | [3] 2.45% | [4] 10.1% | [5] -19.4% | [6] 3.8%

c1ccc2c(c1)cnc1cc3c(cc12)ncc1ccccc13
inactive: [1] 8.05% | [2] 19.9% | [3] 9.3% | [4] 14.8% | [5] -6.45% | [6] 28.8%

CCOC(=O)CC1=Nc2ccccc2SC1
inactive: [1] -28.4% | [2] -31.2% | [3] -14.8% | [4] -12.8% | [5] -22.6% | [6] -28.6%

CCS1=C2C(=O)CC(C)(C)CC2=Nc2ccccc21 (stereo unspecified)
inactive: [1] 7.2% | [2] -0.15% | [3] 18.9% | [4] -8.05% | [5] 17.9% | [6] -31.1%

CC(C)c1sc([S-])n[n+]1-c1ccccc1
inactive: [1] 10.2% | [2] -0.65% | [3] -9.5% | [4] -15.4% | [5] -4.3% | [6] 7%

Cn1c(=S)[nH]c2cc(Cl)c(Cl)cc21
inactive: [1] 17.4% | [2] -3.05% | [3] 0.55% | [4] -21.7% | [5] -14.7% | [6] 20.4%

COc1ccc(OC)c(C(=O)c2cccc(C(=O)c3cc(OC)ccc3OC)n2)c1
inactive: [1] 20.9% | [2] 6.25% | [3] 42.5% | [4] -21.8% | [5] -30.4% | [6] 20.6%

O=C1CCCC(c2ccccc2)O1 (stereo unspecified)
inactive: [1] -3.1% | [2] -14.2% | [3] 5.2% | [4] -67.5% | [5] -27.4% | [6] 14.7%

CN(c1ccc(Br)cc1)c1nc(N)nc(N)c1N=O
inactive: [1] 16.4% | [2] -10.6% | [3] 5.05% | [4] -98.6% | [5] 5.2% | [6] -1.8%

COC(c1ccccc1)(c1ccccc1)c1cc(NS(=O)(=O)c2ccccc2)ccc1NS(=O)(=O)c1ccccc1
inactive: [1] 14.2% | [2] 3.9% | [3] 13% | [4] -17.1% | [5] -4.7% | [6] 8.05%

O=C(c1ccccc1)N1OCCC1Nc1ccc(Br)cc1 (stereo unspecified)
inactive: [1] -9.85% | [2] -7.45% | [3] -3.95% | [4] 13.6% | [5] -15% | [6] 3.65%

COc1ccc(-c2nnc3cc(C)n4nnnc4n23)cc1OC
inactive: [1] 5.3% | [2] 5.55% | [3] 13.7% | [4] 9.1% | [5] 11.6% | [6] 16.2%

Cc1nc2cccc([N+](=O)[O-])c2c(O)[n+]1C
inactive: [1] -13.9% | [2] -10.8% | [3] -12.4% | [4] -17.6% | [5] -9.05% | [6] -17.9%

COc1cc(CNCCO)cc(OC)c1
inactive: [1] 22.2% | [2] 8.8% | [3] -1.35% | [4] -15.1% | [5] 19.6% | [6] 13%

O=C(N/C(=C\c1ccc([N+](=O)[O-])cc1)c1nc2ccccc2[nH]1)c1ccccc1
inactive: [1] 29.1% | [2] 6.55% | [3] 8.35% | [4] -37.9% | [5] 17.9% | [6] 23.8%

O=NNc1ccc(-c2ccc(NN=O)cc2)cc1
inactive: [1] 19.4% | [2] 0.75% | [3] 10.8% | [4] 10.2% | [5] -10.1% | [6] 8.95%

CCCCCCCCCCCCSC(=O)Nc1ccc(C(=O)OCC)cc1
inactive: [1] 24.9% | [2] 3.3% | [3] 12.7% | [4] -39.2% | [5] -2.55% | [6] 20.9%

CC(C)NC(=O)OCc1c(COC(=O)NC(C)C)c2cccn2c2c1cnn2-c1ccccc1
inactive: [1] -0.9% | [2] 0.6% | [3] -11.2% | [4] -3.7% | [5] 0.15% | [6] 18.3%

O=C(Nc1ccccn1)OCCCl
inactive: [1] -1.6% | [2] 0.6% | [3] 4.35% | [4] 10.1% | [5] -28.2% | [6] 7.1%
